Source: PubChem BioAssay AID1527 (The Scripps Research Institute Molecular Screening Center, 2009)
The campaign covered roughly 290,000 compounds. About 2,600 (0.9%) were called active. The full list was thinned out, with actives kept by preference. Values without a mark were called inactive.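 How the source made its calls: active means inhibition above the mean of all tested compounds plus 3 SD, cutoff set per screening run (cut at about 7.5% in these data); inactive means the rest.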

The compounds below were run on VIM-2 metallo-beta-lactamase (Pseudomonas aeruginosa) (assay: inhibition of VIM-2 nitrocefin hydrolysis – biochemical, epi-absorbance readout, Pseudomonas aeruginosa enzyme, primary screen (AID 1527;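 further: red hydrolysis product quenches plate fluorescence so inhibitors raise well fluorescence; 0% = enzyme with DMSO and 100% = DMSO without enzyme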)). Conditions: purified VIM-2, nitrocefin hydrolysis, epi-absorbance fluorescence; at 5.6 µM; stronger effect = higher value.

Q: With `Cc1cc(Cl)c2oc(C(=O)NC(C)c3ccncn3)c(C)c2c1` (stereo not drawn) as the compound, how does the inhibition read?
A: The inhibition was -1.68%.

Q: With `O=C1CC(C(F)(F)C(F)(F)C(F)(F)C(F)(F)F)=Nc2ccccc2N1` as the compound, how does the inhibition read?
A: Its inhibition is -4.82%.

Q: `Cc1ccc(C2CCN(C(=S)Nc3cccc(Cl)c3)C2)cc1` (stereo not drawn) was tested. Which inhibition did it give?
A: The inhibition was -1.21%.

Q: `COC(=O)Cc1cc(=O)oc2c(C)c(O)ccc12` was tested. Which inhibition did it give?
A: The inhibition was -5.11%.

Q: `CCOC(=O)C1(Cc2ccccc2C)CCCN(C(=O)CN2C(=O)CSC2=O)C1` (stereo not drawn) was tested. Which inhibition did it give?
A: The inhibition was -2.37%.

Q: With `NS(=O)(=O)c1ccc(NC(=O)COC(=O)c2c3c(nc4ccccc24)/C(=C\c2ccc4c(c2)OCO4)CCC3)cc1` as the compound, how does the inhibition read?
A: Its inhibition is 23.9% (active).

Q: Which inhibition does the source give for `COc1nc(N=C(N)N)nc2c(C)cccc12` here?
A: Its inhibition is 14.3% (active).

Q: For `C/C(=N\Nc1ccc(S(N)(=O)=O)cc1[N+](=O)[O-])c1cccs1`, which inhibition is on record?
A: Its inhibition is 11.9% (active).

Q: Which inhibition does the source give for `CCC1CCCCN1CCCNC(=O)Cn1nc(-c2ccccc2)ccc1=O` (stereo not drawn) here?
A: The inhibition was -1.79%.

Q: For `Cc1ccc(-n2c(-c3ccc(Cl)cc3)n[nH]c2=S)cc1`, which inhibition is on record?
A: Its inhibition is -3.52%.

Q: With `CC(CCc1ccccc1)NC(=O)c1cnc(Cl)c(Cl)c1` (stereo not drawn) as the compound, how does the inhibition read?
A: The inhibition was -3.59%.

Q: For `COc1ccc(OCC(=O)NCCS(=O)(=O)N2CCN(c3ccc(F)cc3)CC2)cc1`, which inhibition is on record?
A: Its inhibition is -1.58%.

Q: With `COc1ccc(OC)c(-n2c(-c3ccn[nH]3)n[nH]c2=S)c1` as the compound, how does the inhibition read?
A: The inhibition was -0.56%.

Q: With `CNC(=O)c1cc2c(ccc3ccccc32)oc1=N` as the compound, how does the inhibition read?
A: The inhibition was 0.24%.

Q: `O=C(COc1ccccc1[N+](=O)[O-])NC1CC1` was tested. Which inhibition did it give?
A: The inhibition was -2.67%.

Q: Which inhibition does the source give for `COc1ccc(CCNC(=O)c2ccc3c(c2)NC(=O)C(N2CCOCC2)S3)cc1OC` (stereo not drawn) here?
A: Its inhibition is 0.07%.

Q: For `CC1CN(S(=O)(=O)c2ccc(C(=O)Nc3sccc3C(N)=O)cc2)CC(C)O1` (stereo not drawn), which inhibition is on record?
A: The inhibition was -1.24%.

Q: How did the inhibition turn out when `O=C(CCCCCn1c(=S)[nH]c2cc3c(cc2c1=O)OCO3)N1CCN(c2ccc(F)cc2)CC1` was run?
A: The inhibition was -4.83%.

Q: `COc1cc(CN2CCCC(C(=O)c3ccc(SC)cc3)C2)cc(Cl)c1O` (stereo not drawn) was tested. Which inhibition did it give?
A: The inhibition was -0.31%.

Q: Which inhibition does the source give for `CCOc1ccc(NC(=O)CN2CCN(CC(=O)Nc3ccc(OC)cc3)CC2)cc1` here?
A: The inhibition was 0.38%.

Q: For `Cc1nn(-c2cc(Cl)ccc2N)c(=O)c2ccccc12`, which inhibition is on record?
A: The inhibition was -2.2%.

Q: For `COCCCNC(=O)[C@H]1N2C(=O)c3ccccc3C2SC1(C)C` (stereo partly drawn), which inhibition is on record?
A: The inhibition was 0.11%.

Q: For `Cc1ccc(Oc2nc(-c3ccccn3)nc3ccccc23)cc1`, which inhibition is on record?
A: The inhibition was -1.45%.

Q: With `O=C(NC(=S)Nc1ccccc1C(=O)O)c1ccc(-c2ccc(Br)cc2)o1` as the compound, how does the inhibition read?
A: Its inhibition is 19.4% (active).

Q: How did the inhibition turn out when `NS(=O)(=O)c1ccc(N=Nc2c(O)[nH]c3ccc(Br)cc23)cc1` was run?
A: The inhibition was -2.22%.

Q: How did the inhibition turn out when `CC(=O)Nc1ccc(-c2nc3ccccc3o2)cc1` was run?
A: The inhibition was -1.18%.

Q: For `COc1ccc(S(=O)(=O)N(CC(=O)NCc2ccco2)c2ccc(F)cc2)cc1`, which inhibition is on record?
A: Its inhibition is -4.2%.

Q: How did the inhibition turn out when `Cc1ccc2nc3n(c(=O)c2c1)CCC3` was run?
A: Its inhibition is -2.8%.

Q: `COc1cccc(N(C(=O)c2snc(C(N)=O)c2N)C(C(=O)NCC2CCCO2)c2c[nH]c3ccccc23)c1` (stereo not drawn) was tested. Which inhibition did it give?
A: The inhibition was -0.46%.

Q: `CC(C)Oc1ccc(CN2CCC(n3nccc3NC(=O)c3cccnc3)CC2)cc1` was tested. Which inhibition did it give?
A: Its inhibition is -0.44%.

Q: For `Cc1cc2nc3c(=O)n(Cc4ccccc4)c(=O)[nH]c3nc2cc1N`, which inhibition is on record?
A: The inhibition was 13.2% (active).

Q: For `CC1CCN(C2=NC(=O)/C(=C/c3ccc(O)cc3)S2)CC1`, which inhibition is on record?
A: The inhibition was 1.8%.

Q: For `CCc1nn(CC(=O)N2CCN(CC)CC2)c(=O)c2cccn12`, which inhibition is on record?
A: The inhibition was -0.45%.

Q: `NC(=O)c1ccc(NC(=O)COC(=O)c2c3c(nc4ccccc24)/C(=C\c2ccc4c(c2)OCO4)CCC3)cc1` was tested. Which inhibition did it give?
A: The inhibition was 20.7% (active).

Q: For `Cc1ccc(C(=O)N/C(=C\c2ccc(F)cc2)C(=O)NCCN2CCOCC2)cc1`, which inhibition is on record?
A: The inhibition was -0.14%.

Q: With `O=C1Nc2cc(C(=O)N3CCC(N4CCCCC4)CC3)ccc2S/C1=C\c1ccccc1` as the compound, how does the inhibition read?
A: Its inhibition is 27.9% (active).

Q: With `Cc1ccccc1N1CCN(CCCN2C(=O)C3CCCCN3C2=O)CC1` (stereo not drawn) as the compound, how does the inhibition read?
A: Its inhibition is 0.15%.

Q: How did the inhibition turn out when `CC(Oc1cc2oc(=O)c3c(c2cc1Cl)CCCC3)C(=O)NCc1ccncc1` (stereo not drawn) was run?
A: The inhibition was 7.79% (active).

Q: How did the inhibition turn out when `CCN1CCCC1CNC(=O)c1cc2c(=O)n(C)c3ccccc3c2n1C` (stereo not drawn) was run?
A: Its inhibition is 19.9% (active).

Q: For `COc1cccc(C(=O)OCc2cc(=O)oc3c(C)c(C)ccc23)c1OC`, which inhibition is on record?
A: The inhibition was 8.21% (active).

Q: How did the inhibition turn out when `COc1ccc(CSc2nnnn2-c2ccc(C(=O)O)cc2)cc1` was run?
A: The inhibition was -2.38%.

Q: How did the inhibition turn out when `Cc1[nH][nH]c(=O)c1N=Nc1ccccc1` was run?
A: Its inhibition is -4.7%.

Q: For `Cn1cnnc1SCc1nnc(-c2ccccc2Br)o1`, which inhibition is on record?
A: The inhibition was -0.36%.

Q: For `NS(=O)(=O)c1ccc(NC(=O)COC(=O)c2cc3ccccc3oc2=O)cc1`, which inhibition is on record?
A: The inhibition was 0.95%.

Q: With `Cc1ccccc1-c1n[nH]c(=S)n1C` as the compound, how does the inhibition read?
A: Its inhibition is 2.67%.

Q: With `COc1ccc(N(CC(=O)Nc2cccc3ccccc23)S(C)(=O)=O)c(OC)c1` as the compound, how does the inhibition read?
A: The inhibition was -2.25%.

Q: How did the inhibition turn out when `CC(C)[C@H](NC(=O)N1CC(=O)Nc2ccccc21)C(=O)N[C@@H](Cc1c[nH]c2ccccc12)C(=O)O` was run?
A: Its inhibition is -2.42%.

Q: For `Cc1ccc(N/N=C2\COC(C)(C)CC2=O)cc1`, which inhibition is on record?
A: Its inhibition is -2.64%.

Q: `Cc1ccc(Oc2ccc3c(c2)C(=O)N(c2cccc4cccnc24)C3=O)cc1` was tested. Which inhibition did it give?
A: The inhibition was 30.9% (active).

Q: For `Cn1c2ccccc2c(=O)c2c(O)cccc21`, which inhibition is on record?
A: The inhibition was 16.8% (active).

Q: How did the inhibition turn out when `COc1cc(NC(=O)CCNC(=O)Cn2ccc3ccccc3c2=O)cc(OC)c1OC` was run?
A: The inhibition was -1.82%.

Q: `CC(C)c1ccc2oc(=O)cc(CN3CCN(Cc4ccccc4)CC3)c2c1` was tested. Which inhibition did it give?
A: Its inhibition is -0.17%.

Q: Which inhibition does the source give for `CN(C)c1ccc(CNC2C3CC4CC(C3)CC2C4)cc1` (stereo not drawn) here?
A: The inhibition was -1.88%.

Q: How did the inhibition turn out when `CN(Cc1ccco1)S(=O)(=O)c1nnc(NC(=O)c2ccccc2)s1` was run?
A: Its inhibition is -2.48%.

Q: `CC(=O)NC(CC(=O)Nc1cccc(S(=O)(=O)N2CCCC2)c1)c1ccccc1` (stereo not drawn) was tested. Which inhibition did it give?
A: Its inhibition is -3.12%.

Q: Which inhibition does the source give for `CC(C(=O)NC1CCCCC1)N1C(=O)c2cccc3cccc1c23` (stereo not drawn) here?
A: The inhibition was 0.01%.

Q: Which inhibition does the source give for `O=C(NCCN1CCN(Cc2ccccc2)CC1)c1cc2c(=O)[nH]c3ccccc3c2s1` here?
A: The inhibition was 7.06%.

Q: With `Cc1c(C=O)c2ccccc2n1CCOc1ccccc1` as the compound, how does the inhibition read?
A: The inhibition was -0.2%.

Q: Which inhibition does the source give for `CCCc1[nH]nc2c1C(c1c(C)nn(-c3ccccc3)c1Cl)C(C#N)=C(N)O2` (stereo not drawn) here?
A: The inhibition was -2.17%.

Q: How did the inhibition turn out when `CCC(=C/c1sc2ccc3ccccc3c2[n+]1C)/C=C1\Sc2ccc3ccccc3c2N1C` was run?
A: Its inhibition is 18.2% (active).

Q: How did the inhibition turn out when `O=C(Nc1nc2ccccc2s1)c1ccc2c(c1)OCO2` was run?
A: The inhibition was -3.05%.

Q: With `COc1ccccc1/C=N\Nc1cc(C)nc(-n2nc(C)cc2C)n1` as the compound, how does the inhibition read?
A: Its inhibition is -5.24%.

Q: `Cc1ccc(NC(=O)CSc2cccc3cccnc23)c(C)c1` was tested. Which inhibition did it give?
A: The inhibition was -0.55%.

Q: Which inhibition does the source give for `C/C(N)=C(/C#N)C(=O)COC(=O)C1=NN(c2ccccc2)C(=O)CC1` here?
A: Its inhibition is -2.51%.

Q: With `Cc1cc(C)c2c(n1)nn1c(N3CCN(c4cccc(Cl)c4)CC3)cc(C)nc21` as the compound, how does the inhibition read?
A: The inhibition was -6.43%.

Q: With `COc1cccc(NC(=O)c2cc(S(=O)(=O)N3CCc4ccccc43)cn2C)c1` as the compound, how does the inhibition read?
A: The inhibition was -2.53%.

Q: Which inhibition does the source give for `CNC(=O)c1ccsc1NC(=O)c1ccc(S(=O)(=O)N2CCc3ccccc32)cc1` here?
A: The inhibition was -1.27%.

Q: For `CN(C)C(=O)c1coc2nc3ccccc3nc12`, which inhibition is on record?
A: The inhibition was -2.21%.

Q: Which inhibition does the source give for `O=c1c2ccccc2oc2nc(C3CCCCC3)n(Cc3ccco3)c(=O)c12` here?
A: Its inhibition is -2.32%.

Q: For `CC(=O)Oc1ccc(-c2nc3c(C)cccc3c(=O)o2)cc1`, which inhibition is on record?
A: Its inhibition is -0.68%.

Q: `O=C1/C(=C/c2cccs2)CCC1C1CCCC1` (stereo not drawn) was tested. Which inhibition did it give?
A: Its inhibition is -3.15%.

Q: How did the inhibition turn out when `Clc1ccc(C2=CSC3=Nc4cccc5cccc(c45)N23)cc1` was run?
A: Its inhibition is 1.95%.

Q: With `CCN(CC)CCCNC(=O)c1cc(-c2cccc(Cl)c2)on1` as the compound, how does the inhibition read?
A: Its inhibition is -2.99%.

Q: Which inhibition does the source give for `COc1ccccc1N(C)C(=O)c1cc(S(=O)(=O)N2CCc3ccccc32)cn1C` here?
A: The inhibition was -4.13%.

Q: With `CCOc1ccc(C)cc1S(=O)(=O)NC1CCCCCC1` as the compound, how does the inhibition read?
A: Its inhibition is -2.78%.

Q: With `CCOc1ccc2[nH]c(C(=O)N/N=C/c3cccc(OC)c3OC)cc2c1` as the compound, how does the inhibition read?
A: Its inhibition is -0.14%.

Q: `O=c1c2ccccc2oc2nc3n(c(=O)c12)CCCS3` was tested. Which inhibition did it give?
A: The inhibition was 8.39% (active).

Q: How did the inhibition turn out when `O=S(=O)(NC1CCCCC1N1CCCCC1)c1ccc(Cl)cc1` (stereo not drawn) was run?
A: The inhibition was -1.53%.
